High-throughput results from PubChem BioAssay.
PAD4 inh: PAD4 (human) enzyme inhibition; Q9UM07; recombinant PAD4, RCA probe fluorescence polarization; inhibition, % at 6.36 µM; 330,000 tested, 0.41% active; AID 485272;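 active = percent inhibition above a cutoff equal to the mean of all tested compounds plus 3 SD, cut at about 15% in these data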;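 also: 0% = PAD4 with RCA probe and DMSO and 100% = probe without PAD4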
Fam108B counter: blocks mouse Fam108B hydrolase in RBBP9 counter-screen; AID 1947; recombinant Fam108B, FP-Rh probe fluorescence polarization; inhibition, % at 9.51 µM; 300,000 tested, 0.33% active;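 active = inhibition above the screen mean inhibition plus 3 SD, computed separately per campaign, cut at about 18% in these data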;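 also: inhibitors lower polarization as less probe binds the enzyme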
LYPLA1 inh: counter-screen for PME1 inhibitors: inhibitors of human LYPLA1; inhibition, % at 5.9 µM; AID 2174; recombinant LYPLA1, FP-Rh probe fluorescence polarization; 320,000 tested, 0.16% active; O75608;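 active = inhibition above the mean of all tested compounds plus 3 SD, set per campaign, cut at about 14% in these data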;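 also: inhibitors block serine hydrolase probe labeling of LYPLA1 so polarization falls; 0% = enzyme with DMSO and 100% = wells lacking LYPLA1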
GSTO1 inh: GSTO1 inhibition, counter-screen for RBBP9 inhibitors | AID 1974 | P78417 | recombinant GSTO1, activity-based probe fluorescence polarization | 300,000 tested, 1.1% active | inhibition, % at 5.96 µM;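 active = inhibition above the campaign mean inhibition plus 3 SD, cut at about 35% in these data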;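 also: 0% = GSTO1-1 with DMSO and 100% = wells lacking GSTO1-1 enzyme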
Target sequence (P78417 whole entry, looked up): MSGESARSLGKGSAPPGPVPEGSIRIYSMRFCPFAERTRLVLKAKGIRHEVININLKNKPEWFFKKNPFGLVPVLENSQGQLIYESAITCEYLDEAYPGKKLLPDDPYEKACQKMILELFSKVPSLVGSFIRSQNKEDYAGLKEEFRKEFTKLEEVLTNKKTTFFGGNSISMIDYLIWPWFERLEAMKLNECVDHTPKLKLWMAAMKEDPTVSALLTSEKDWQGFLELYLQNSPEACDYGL
PME-1 primary: blocks human protein phosphatase methylesterase 1; inhibition, % at 5.9 µM; AID 2130; recombinant PME-1, FP-Rh probe fluorescence polarization; Q9Y570; 320,000 tested, 0.53% active;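 active = inhibition above the campaign mean of all compounds plus 3 SD, cut at about 26% in these data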;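 also: competitive labeling of PME-1 active site by serine hydrolase directed probe; 0% = PME-1 with DMSO and 100% = wells lacking PME-1 enzyme; inhibitors block probe labeling so polarization falls and inhibition rises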
LYPLA2 inh: LYPLA2 (human) inhibition in PME1 counter-screen; O95372; recombinant LYPLA2, FP-Rh probe fluorescence polarization; inhibition, % at 5.9 µM; 320,000 tested, 0.38% active;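 active = inhibition above the screen-wide mean plus 3 SD, limit set per campaign, cut at about 26% in these data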;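 also: 0% = LYPLA2 with DMSO and 100% = wells lacking LYPLA2 enzyme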
Target sequence (O95372 whole entry, looked up): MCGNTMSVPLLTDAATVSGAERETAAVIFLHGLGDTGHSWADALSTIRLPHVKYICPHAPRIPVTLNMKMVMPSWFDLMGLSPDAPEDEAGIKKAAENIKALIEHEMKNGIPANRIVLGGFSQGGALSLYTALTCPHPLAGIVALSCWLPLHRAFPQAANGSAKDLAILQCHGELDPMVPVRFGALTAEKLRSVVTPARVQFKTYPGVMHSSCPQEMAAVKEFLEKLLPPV
GSTO1 inh conf: confirmation of human GSTO1 inhibitors. shares compounds with GSTO1 inh. inhibition, % at 5.96 µM. recombinant GSTO1, probe fluorescence polarization. 2,400 tested, 54% active;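 active = inhibition above the primary screen's cutoff, its mean inhibition plus 3 SD, cut at about 35% in these data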;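 also: loss of polarization as inhibitors block binding of rhodamine sulfonate ester activity probe; 0% = GSTO1 with DMSO and 100% = wells lacking GSTO1 enzyme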
GSTO1 ABPP inh: blocks recombinant human glutathione S-transferase omega 1. inhibition, % at 1 µM. 130 tested, 30% active. AID 463110. shares compounds with GSTO1 inh. recombinant GSTO1, gel ABPP SE-Rh probe fluorescence;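 active = inhibition of the enzyme GSTO1 above about 75%, limit read from the data; inactive = inhibition below that limit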
* marks the source's active call; other numbers are inactive results; . = not tested or not shown. In the library only some 1.7% were active in any assay of this set; here they are far more common.

SMILES | PAD4 inh | Fam108B counter | LYPLA1 inh | GSTO1 inh | PME-1 primary | LYPLA2 inh | GSTO1 inh conf | others
COC(=O)CCCC1=CC2=C(c3ccccc3)C(=O)C(C)(OC(=O)C3CCCC3)C(=O)C2=CN1CCCCO (centres undefined) | -12 | 5 | 4 | 45* | 4 | 2 | 19
CC1(C)CC(=O)C(C=NCCc2ccc(S(N)(=O)=O)cc2)=C(O)C1 | -3 | 3 | 5 | 41* | -1 | 4 | 5
O=c1cc(CCl)nc(Cc2c(Cl)cccc2Cl)[nH]1 | 0 | 1 | 0 | 93* | 0 | 8 | 97* | GSTO1 ABPP inh=82*
CCOC(=O)C(=O)Nc1cc(C)nn1-c1nc2ccccc2[nH]1 | -7 | -2 | -3 | 45* | -3 | 0 | 3
Cc1ccc(NC(=O)COc2cccc3c2OC(C)(C)C3)c(O)c1 | -7 | . | -4 | . | 0 | -4 | .
COC(=O)[C@H](CCSC)NC(=O)Cn1cnc2c(SC)nc(N)nc21 | 0 | . | . | . | . | . | .
CC(=O)Oc1ccc(OC(C)=O)c(SCCCCCN2CCOCC2)c1 | -7 | 3 | 2 | 79* | 0 | 1 | 6
Cc1nnc(N/N=C/c2c(O)n(-c3cccc(C(F)(F)F)c3)c(=O)c3ccccc23)[nH]c1=O | -3 | 14 | 0 | 39* | 2 | 1 | 19
C#CCOCCOCCOCCNc1nc(N2CCN(C(=O)[C@H](Cc3cc4ccccc4[nH]3)n3cc([C@@H](N)C(C)CC)nn3)CC2)nc(N2CCN(C(=O)[C@H](CCCCN)n3cc([C@@H](N)CO)nn3)CC2)n1 (some centres undefined) | -4 | -5 | 1 | -2 | 4 | -3 | .
CC(=O)N1CC(C(=O)Nc2ccc3c(c2)OCO3)Oc2ccccc21 (centres undefined) | -13 | . | . | . | . | . | .
COc1ccc(N(C(=O)CCl)C(C(=O)NCCc2ccccc2)c2cccs2)cc1Cl (centres undefined) | 10 | -3 | 3 | 89* | 2 | 2 | 91* | GSTO1 ABPP inh=92*
CC(C)(C)N/N=C/c1cc(Cl)cc([N+](=O)[O-])c1O | 0 | 5 | -1 | 15 | 1 | 5 | .
CCOC(=O)C1=C(C)Nc2nc3ccccc3n2C1c1ccc(O)cc1 (centres undefined) | 4 | -4 | 1 | 4 | 0 | 2 | .
N#CC1=C(N)OC2=C(C(=O)CCC2)C1C1C=CCCC1 (centres undefined) | 1 | -5 | 0 | 0 | 1 | 3 | .
COc1cccc(N(C(=O)CCl)C(C(=O)NCCc2ccccc2)c2cccs2)c1 (centres undefined) | 11 | -4 | -2 | 94* | -5 | -1 | 95* | GSTO1 ABPP inh=75*
NC(=O)c1nn(Cc2ccccc2)c(=O)c2ccccc12 | -2 | 1 | -4 | 7 | 4 | 1 | .
CCOc1ccc(NC(=O)C(c2ccccn2)N(C(=O)CCl)c2ccc(OCC)cc2)cc1 (centres undefined) | -8 | 3 | -1 | 43* | 6 | 0 | 10
Cc1ccc(S(=O)(=O)N2CCN(CC(=O)N/N=C\c3ccc(O)c(O)c3)CC2)cc1 | 2 | -4 | 0 | 46* | 1 | 7 | 3
O=C(CCCN1C(=O)CSc2ncccc21)N1CCN(Cc2ccccc2)CC1 | 1 | 3 | 4 | 3 | -1 | 5 | .
CCOC(=O)C1=C(C)N(c2ccc(OC)cc2)C(=O)/C1=C\c1ccc(O)c(OCC)c1 | -3 | 5 | 2 | 57* | 4 | 6 | 9
CC(c1ccccc1)C1C(C#N)=C(N)OC2=C1C(=O)CC(C)(C)C2 (centres undefined) | -4 | -2 | -1 | -7 | 3 | 3 | .
COC(=O)/C(C#N)=C/c1ccc(N2CCOCC2)c([N+](=O)[O-])c1 | 2 | 1 | -3 | 15 | -2 | -1 | .
COc1cc(/C=C2\SC(N)=NC2=O)cc(Br)c1O | -6 | 1 | -4 | 61* | 0 | 0 | 66*
COc1ccc(CCN2C(=O)CSC2=S)cc1OC | -94 | -9 | -3 | -4 | -15 | -5 | .
Cc1ccc(-c2cc(O)cc3sc(=O)oc23)cc1C | 7 | 3 | -11 | 53* | 0 | -9 | 8
SMILES | PAD4 inh | Fam108B counter | LYPLA1 inh | GSTO1 inh | PME-1 primary | LYPLA2 inh | GSTO1 inh conf | others
CN(Cc1ccccc1)C(=O)CC(c1ccccc1)c1cc(Cl)ccc1O (centres undefined) | -3 | -6 | -7 | 58* | -5 | -8 | 3
CCC1=NNc2cccc3c(OC)ccc1c23 | 37* | 14 | 7 | 73* | 23 | 10 | 27
O=C(Cc1ccccc1)NC1(O)C(=O)c2ccccc2C1=O | 9 | 3 | 1 | 72* | 5 | -6 | 75*
CCOCC(=O)Nc1nnc(Cc2ccc(OC)cc2)s1 | 0 | 5 | -4 | 39* | -5 | 5 | 29
COc1ccccc1N(O)C1CC(=O)N(c2ccc(F)cc2)C1=O (centres undefined) | -20 | 4 | 4 | 57* | -2 | 8 | 3
CCOC(=O)CCN(Cc1sccc1C)S(=O)(=O)c1ccc(F)cc1 | -1 | -6 | 2 | 4 | 6 | 4 | .
CN1CCN(C2=C(NS(=O)(=O)c3ccccc3)C(=O)c3ccccc3C2=O)CC1 | 1 | 2 | -1 | 46* | -2 | 0 | 10
CCOC(=O)c1ccc(CC(=O)c2ccc(O)cc2O)o1 | -19 | -2 | -6 | 11 | -10 | 5 | .
O=C1CC(N(O)c2ccccc2)C(=O)N1c1cc(Cl)cc(Cl)c1 (centres undefined) | 15* | 10 | 7 | 68* | 34* | 16 | 3
CC(=O)c1ccc(N2CCC(c3cc(-c4ccc(Cl)cc4)n[nH]3)CC2)c([N+](=O)[O-])c1 | -15 | -11 | 1 | -18 | -20 | -5 | .
CCOC(=O)CCCNC(=O)COC(=O)c1cccc(F)c1 | -2 | -2 | -4 | 7 | 2 | -5 | .
CC[n+]1ccc(C[n+]2ccccc2)c2ccccc21 | -8 | 3 | 4 | 49* | -1 | -3 | 7
Cc1nn(-c2ccccc2)c(Cl)c1C(=O)NCC(=O)O | 5 | 2 | -1 | 0 | -2 | -10 | .
CCN1CCN(CCC(=O)Nc2ccccc2C)CC1 | -2 | 4 | 3 | 5 | 0 | -1 | .
CCOC(=O)c1c(NC(=O)C2CCCCC2C(=O)O)sc2c1CCCCC2 (centres undefined) | 1 | 1 | -1 | 54* | -1 | -5 | 47*
